Results: ChEMBL document CHEMBL1961873, “Compounds: GSK PKIS; Assays: Nanosyn kinase panel” (2012)

Tests used:
[1] = target: Sphingosine kinase 1 (Homo sapiens) (UniProt Q9NYA1); details: at 1 µM;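 note: mean SPHK1 inhibition value reported from the GSK PKIS kinase panel screen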
[2] = target: T1, Sphingosine kinase 2 (Homo sapiens) (UniProt Q9NRA0); details: at 0.1 µM
T1 sequence (whole entry): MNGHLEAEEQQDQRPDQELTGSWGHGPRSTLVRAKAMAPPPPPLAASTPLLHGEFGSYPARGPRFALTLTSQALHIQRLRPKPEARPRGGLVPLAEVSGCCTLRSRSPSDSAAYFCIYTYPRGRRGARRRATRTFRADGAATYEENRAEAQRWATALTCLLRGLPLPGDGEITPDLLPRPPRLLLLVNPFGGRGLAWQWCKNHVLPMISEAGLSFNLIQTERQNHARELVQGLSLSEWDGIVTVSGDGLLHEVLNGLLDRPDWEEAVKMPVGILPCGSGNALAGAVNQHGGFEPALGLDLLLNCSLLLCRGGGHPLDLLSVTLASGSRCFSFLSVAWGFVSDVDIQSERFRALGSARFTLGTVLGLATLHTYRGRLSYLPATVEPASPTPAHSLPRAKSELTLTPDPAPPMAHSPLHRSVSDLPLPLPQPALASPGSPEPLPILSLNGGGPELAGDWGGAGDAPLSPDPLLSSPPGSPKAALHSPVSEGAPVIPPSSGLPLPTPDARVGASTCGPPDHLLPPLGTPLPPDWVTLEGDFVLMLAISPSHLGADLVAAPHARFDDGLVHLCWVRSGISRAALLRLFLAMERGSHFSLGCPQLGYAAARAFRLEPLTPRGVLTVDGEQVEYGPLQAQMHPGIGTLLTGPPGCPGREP

[3] = target: T1, Sphingosine kinase 2 (Homo sapiens); details: at 1 µM
[4] = target: Casein kinase II subunit alpha (Homo sapiens) (UniProt P68400); details: at 0.1 µM
Sequence of Casein kinase II subunit alpha (Homo sapiens) (P68400 whole entry, looked up): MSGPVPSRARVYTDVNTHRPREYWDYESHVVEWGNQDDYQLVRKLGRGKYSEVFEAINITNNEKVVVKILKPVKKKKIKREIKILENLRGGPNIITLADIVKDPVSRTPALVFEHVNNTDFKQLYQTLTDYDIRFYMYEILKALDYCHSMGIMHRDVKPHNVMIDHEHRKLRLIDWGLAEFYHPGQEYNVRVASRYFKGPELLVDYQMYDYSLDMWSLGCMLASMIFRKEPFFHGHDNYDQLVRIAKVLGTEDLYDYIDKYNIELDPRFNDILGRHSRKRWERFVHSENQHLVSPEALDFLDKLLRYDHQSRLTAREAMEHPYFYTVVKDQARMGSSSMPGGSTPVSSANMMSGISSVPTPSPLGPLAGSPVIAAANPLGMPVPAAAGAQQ

[5] = target: Casein kinase II subunit alpha (Homo sapiens) (UniProt P68400); details: at 1 µM
[6] = target: T2, Inhibitor of nuclear factor kappa-B kinase subunit alpha (Homo sapiens) (UniProt O15111); details: at 0.1 µM
T2 sequence (whole entry): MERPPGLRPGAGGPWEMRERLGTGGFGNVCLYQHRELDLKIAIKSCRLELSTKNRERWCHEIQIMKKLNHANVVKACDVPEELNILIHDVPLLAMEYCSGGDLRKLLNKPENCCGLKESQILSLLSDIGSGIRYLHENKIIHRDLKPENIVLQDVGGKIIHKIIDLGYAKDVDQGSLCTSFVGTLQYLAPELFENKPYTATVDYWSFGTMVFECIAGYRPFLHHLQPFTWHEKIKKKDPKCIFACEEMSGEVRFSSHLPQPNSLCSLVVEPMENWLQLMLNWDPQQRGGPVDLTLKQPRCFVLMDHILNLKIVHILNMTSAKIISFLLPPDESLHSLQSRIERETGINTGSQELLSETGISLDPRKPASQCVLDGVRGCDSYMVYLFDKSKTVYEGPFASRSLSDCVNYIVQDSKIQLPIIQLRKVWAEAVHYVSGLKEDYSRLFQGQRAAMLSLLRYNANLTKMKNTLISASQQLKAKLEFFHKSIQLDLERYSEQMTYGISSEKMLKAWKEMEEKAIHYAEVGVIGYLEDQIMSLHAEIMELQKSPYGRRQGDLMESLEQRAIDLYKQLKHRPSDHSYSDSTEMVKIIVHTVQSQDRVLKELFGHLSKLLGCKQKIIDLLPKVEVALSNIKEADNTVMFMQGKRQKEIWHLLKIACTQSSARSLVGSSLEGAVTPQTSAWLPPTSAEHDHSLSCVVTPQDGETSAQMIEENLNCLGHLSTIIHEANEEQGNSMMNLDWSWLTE

[7] = target: T2, Inhibitor of nuclear factor kappa-B kinase subunit alpha (Homo sapiens); details: at 1 µM
[8] = target: T3, Inhibitor of nuclear factor kappa-B kinase subunit beta (Homo sapiens) (UniProt O14920); details: at 0.1 µM
T3 sequence (whole entry): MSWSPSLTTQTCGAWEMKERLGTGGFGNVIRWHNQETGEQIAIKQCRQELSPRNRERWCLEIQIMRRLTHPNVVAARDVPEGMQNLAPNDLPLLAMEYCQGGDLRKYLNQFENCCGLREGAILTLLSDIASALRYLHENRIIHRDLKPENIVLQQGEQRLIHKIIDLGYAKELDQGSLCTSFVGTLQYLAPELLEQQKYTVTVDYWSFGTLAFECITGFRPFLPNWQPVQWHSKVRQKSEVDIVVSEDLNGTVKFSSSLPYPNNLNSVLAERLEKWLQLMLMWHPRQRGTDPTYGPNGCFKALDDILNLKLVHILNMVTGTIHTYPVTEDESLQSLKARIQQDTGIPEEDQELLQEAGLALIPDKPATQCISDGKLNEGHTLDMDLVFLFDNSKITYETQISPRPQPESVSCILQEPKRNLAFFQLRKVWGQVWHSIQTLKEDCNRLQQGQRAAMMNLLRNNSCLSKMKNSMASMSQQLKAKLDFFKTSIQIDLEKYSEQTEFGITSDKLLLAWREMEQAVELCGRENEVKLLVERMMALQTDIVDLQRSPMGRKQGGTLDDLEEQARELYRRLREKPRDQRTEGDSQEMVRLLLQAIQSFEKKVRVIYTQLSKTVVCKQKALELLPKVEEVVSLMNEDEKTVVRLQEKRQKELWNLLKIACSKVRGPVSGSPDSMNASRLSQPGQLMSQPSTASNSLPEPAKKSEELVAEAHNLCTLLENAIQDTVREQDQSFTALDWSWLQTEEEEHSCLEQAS

[9] = target: T3, Inhibitor of nuclear factor kappa-B kinase subunit beta (Homo sapiens); details: at 1 µM
[10] = target: T4, Inhibitor of nuclear factor kappa-B kinase subunit epsilon (Homo sapiens) (UniProt Q14164); details: at 0.1 µM
T4 sequence (whole entry): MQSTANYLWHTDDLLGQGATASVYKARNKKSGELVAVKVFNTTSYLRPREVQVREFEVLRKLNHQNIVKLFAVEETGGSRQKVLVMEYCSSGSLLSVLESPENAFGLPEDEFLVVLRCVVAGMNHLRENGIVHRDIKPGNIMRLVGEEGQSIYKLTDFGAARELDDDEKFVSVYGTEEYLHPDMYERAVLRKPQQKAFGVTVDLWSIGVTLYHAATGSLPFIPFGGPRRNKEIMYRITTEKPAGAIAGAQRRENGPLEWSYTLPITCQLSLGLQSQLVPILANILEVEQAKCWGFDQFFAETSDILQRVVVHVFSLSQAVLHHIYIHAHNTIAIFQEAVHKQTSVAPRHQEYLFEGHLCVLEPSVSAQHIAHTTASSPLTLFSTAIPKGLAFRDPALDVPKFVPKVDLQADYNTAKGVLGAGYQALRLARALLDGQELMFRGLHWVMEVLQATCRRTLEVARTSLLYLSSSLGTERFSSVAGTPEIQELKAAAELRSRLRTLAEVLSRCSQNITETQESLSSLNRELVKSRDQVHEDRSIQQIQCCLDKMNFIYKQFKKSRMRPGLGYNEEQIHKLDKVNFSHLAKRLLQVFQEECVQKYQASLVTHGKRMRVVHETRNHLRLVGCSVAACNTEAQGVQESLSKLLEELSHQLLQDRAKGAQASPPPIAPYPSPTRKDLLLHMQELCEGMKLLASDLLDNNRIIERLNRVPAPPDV

[11] = target: T4, Inhibitor of nuclear factor kappa-B kinase subunit epsilon (Homo sapiens); details: at 1 µM
[12] = target: T5, Serine/threonine-protein kinase Nek1 (Homo sapiens) (UniProt Q96PY6); details: at 0.1 µM
T5 sequence (whole entry): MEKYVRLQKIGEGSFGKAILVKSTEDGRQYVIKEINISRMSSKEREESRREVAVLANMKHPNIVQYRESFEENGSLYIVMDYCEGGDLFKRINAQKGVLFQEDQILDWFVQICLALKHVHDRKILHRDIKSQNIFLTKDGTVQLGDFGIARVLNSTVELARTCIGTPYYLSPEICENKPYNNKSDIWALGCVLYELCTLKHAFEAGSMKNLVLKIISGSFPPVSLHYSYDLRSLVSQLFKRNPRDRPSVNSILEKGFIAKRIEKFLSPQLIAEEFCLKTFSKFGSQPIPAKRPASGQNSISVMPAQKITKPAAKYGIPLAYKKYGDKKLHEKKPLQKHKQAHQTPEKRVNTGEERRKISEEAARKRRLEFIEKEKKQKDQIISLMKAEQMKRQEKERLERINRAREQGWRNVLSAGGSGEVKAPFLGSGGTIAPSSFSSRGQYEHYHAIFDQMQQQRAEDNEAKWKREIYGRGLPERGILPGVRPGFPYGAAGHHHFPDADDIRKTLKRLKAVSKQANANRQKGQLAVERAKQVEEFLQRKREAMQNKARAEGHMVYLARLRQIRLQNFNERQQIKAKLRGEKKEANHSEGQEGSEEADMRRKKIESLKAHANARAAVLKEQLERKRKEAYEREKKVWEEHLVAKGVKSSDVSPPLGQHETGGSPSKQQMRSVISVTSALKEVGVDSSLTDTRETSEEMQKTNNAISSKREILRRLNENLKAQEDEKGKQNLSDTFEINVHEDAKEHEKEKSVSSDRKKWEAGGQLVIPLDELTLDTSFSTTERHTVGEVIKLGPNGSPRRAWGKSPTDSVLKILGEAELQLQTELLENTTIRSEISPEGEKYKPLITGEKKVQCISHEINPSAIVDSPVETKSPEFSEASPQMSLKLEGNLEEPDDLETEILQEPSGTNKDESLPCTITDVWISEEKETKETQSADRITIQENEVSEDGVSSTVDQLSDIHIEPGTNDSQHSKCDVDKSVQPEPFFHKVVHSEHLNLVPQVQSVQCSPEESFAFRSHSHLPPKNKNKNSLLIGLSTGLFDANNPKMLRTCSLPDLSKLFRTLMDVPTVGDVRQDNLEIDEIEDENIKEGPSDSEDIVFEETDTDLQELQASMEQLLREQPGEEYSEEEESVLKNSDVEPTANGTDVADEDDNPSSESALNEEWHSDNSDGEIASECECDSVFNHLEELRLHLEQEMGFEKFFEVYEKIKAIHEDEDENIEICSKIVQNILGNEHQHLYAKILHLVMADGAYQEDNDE

[13] = target: T5, Serine/threonine-protein kinase Nek1 (Homo sapiens); details: at 1 µM
[14] = target: T6, Serine/threonine-protein kinase Nek2 (Homo sapiens) (UniProt P51955); details: at 0.1 µM
T6 sequence (whole entry): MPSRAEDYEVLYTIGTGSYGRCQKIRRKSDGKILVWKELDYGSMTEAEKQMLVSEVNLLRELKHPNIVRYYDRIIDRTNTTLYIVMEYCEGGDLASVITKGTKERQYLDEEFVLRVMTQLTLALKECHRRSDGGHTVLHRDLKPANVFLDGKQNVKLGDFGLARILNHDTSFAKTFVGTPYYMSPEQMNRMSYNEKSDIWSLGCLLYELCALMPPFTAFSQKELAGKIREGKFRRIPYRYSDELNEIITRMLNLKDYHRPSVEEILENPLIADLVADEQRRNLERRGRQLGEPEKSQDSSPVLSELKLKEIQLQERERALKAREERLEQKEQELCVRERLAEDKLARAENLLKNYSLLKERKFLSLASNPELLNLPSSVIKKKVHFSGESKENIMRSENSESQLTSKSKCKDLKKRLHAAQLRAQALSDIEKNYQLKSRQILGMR

[15] = target: T6, Serine/threonine-protein kinase Nek2 (Homo sapiens); details: at 1 µM
[16] = target: Serine/threonine-protein kinase Nek6 (Homo sapiens) (UniProt Q9HC98); details: at 0.1 µM
Sequence of Serine/threonine-protein kinase Nek6 (Homo sapiens) (Q9HC98 whole entry): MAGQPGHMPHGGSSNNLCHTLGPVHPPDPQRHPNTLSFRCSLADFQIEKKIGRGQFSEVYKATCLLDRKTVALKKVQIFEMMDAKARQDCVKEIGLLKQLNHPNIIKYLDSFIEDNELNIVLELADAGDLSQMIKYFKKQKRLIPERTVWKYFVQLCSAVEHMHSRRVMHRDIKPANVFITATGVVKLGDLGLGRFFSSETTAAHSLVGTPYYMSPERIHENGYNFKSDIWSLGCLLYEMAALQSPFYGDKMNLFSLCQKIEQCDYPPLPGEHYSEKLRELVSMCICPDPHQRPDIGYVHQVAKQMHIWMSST

[17] = target: Serine/threonine-protein kinase Nek6 (Homo sapiens) (UniProt Q9HC98); details: at 1 µM
[18] = target: Serine/threonine-protein kinase Nek7 (Homo sapiens) (UniProt Q8TDX7); details: at 0.1 µM
Sequence of Serine/threonine-protein kinase Nek7 (Homo sapiens) (Q8TDX7 whole entry, looked up): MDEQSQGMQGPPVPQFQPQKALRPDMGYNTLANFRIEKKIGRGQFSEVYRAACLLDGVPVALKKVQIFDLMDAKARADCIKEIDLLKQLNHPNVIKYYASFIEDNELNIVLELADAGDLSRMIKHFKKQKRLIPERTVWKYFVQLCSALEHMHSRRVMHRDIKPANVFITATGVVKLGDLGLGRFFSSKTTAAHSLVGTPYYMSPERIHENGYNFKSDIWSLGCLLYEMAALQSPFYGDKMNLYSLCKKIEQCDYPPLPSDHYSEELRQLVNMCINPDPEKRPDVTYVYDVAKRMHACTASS

[19] = target: Serine/threonine-protein kinase Nek7 (Homo sapiens) (UniProt Q8TDX7); details: at 1 µM
[20] = target: T7, Serine/threonine-protein kinase Nek9 (Homo sapiens) (UniProt Q8TD19); details: at 0.1 µM;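 note: reported value is the mean percent inhibition of NEK9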
T7 sequence (whole entry): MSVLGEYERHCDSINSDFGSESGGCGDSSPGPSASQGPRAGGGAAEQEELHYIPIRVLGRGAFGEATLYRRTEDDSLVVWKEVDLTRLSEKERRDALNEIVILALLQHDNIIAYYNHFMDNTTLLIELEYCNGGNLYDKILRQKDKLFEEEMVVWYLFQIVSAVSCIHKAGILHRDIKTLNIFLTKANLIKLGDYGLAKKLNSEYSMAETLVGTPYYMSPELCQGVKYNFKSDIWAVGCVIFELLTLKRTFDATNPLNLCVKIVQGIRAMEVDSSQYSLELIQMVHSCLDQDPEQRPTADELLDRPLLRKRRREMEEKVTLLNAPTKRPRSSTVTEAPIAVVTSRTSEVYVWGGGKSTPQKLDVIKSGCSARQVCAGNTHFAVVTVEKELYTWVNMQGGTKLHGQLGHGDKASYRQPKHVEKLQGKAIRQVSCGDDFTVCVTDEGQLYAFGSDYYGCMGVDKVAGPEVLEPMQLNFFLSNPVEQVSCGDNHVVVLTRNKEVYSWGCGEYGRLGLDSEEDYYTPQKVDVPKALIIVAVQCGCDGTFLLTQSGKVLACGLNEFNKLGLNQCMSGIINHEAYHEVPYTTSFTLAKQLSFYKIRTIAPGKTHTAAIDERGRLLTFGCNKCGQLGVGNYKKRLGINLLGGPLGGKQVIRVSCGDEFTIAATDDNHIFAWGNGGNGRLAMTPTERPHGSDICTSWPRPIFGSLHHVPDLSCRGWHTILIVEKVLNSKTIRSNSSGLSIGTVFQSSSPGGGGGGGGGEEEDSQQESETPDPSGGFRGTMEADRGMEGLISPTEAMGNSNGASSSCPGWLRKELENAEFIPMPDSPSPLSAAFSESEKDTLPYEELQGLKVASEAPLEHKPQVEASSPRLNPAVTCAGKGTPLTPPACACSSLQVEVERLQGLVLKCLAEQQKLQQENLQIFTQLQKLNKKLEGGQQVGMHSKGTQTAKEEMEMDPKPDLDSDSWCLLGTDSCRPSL

Sequence of Sphingosine kinase 1 (Homo sapiens) (Q9NYA1 whole entry): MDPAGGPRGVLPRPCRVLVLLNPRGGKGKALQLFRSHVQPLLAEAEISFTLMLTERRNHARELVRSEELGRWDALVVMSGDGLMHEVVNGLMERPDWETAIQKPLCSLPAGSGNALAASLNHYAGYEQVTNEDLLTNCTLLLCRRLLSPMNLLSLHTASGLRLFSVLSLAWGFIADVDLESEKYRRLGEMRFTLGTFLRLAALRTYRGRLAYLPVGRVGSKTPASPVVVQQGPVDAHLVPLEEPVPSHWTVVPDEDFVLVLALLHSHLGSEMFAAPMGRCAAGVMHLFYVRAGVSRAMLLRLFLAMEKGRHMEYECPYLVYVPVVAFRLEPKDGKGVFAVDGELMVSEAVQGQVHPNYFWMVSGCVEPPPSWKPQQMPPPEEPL

SMILES | inhibition [1] [%] | inhibition [2] [%] | inhibition [3] [%] | inhibition [4] [%] | inhibition [5] [%] | inhibition [6] [%] | inhibition [7] [%] | inhibition [8] [%] | inhibition [9] [%] | inhibition [10] [%] | inhibition [11] [%] | inhibition [12] [%] | inhibition [13] [%] | inhibition [14] [%] | inhibition [15] [%] | inhibition [16] [%] | inhibition [17] [%] | inhibition [18] [%] | inhibition [19] [%] | inhibition [20] [%]
Cc1ccc2c(-c3ccnc(Nc4ccc5c(c4)OCCO5)n3)c(-c3ccc(C(F)(F)F)cc3)nn2n1 | -4.65 | -0.54 | 1.85 | 9.31 | 1.49 | 0.44 | 0.46 | -1.92 | -5.04 | 4.65 | -0.03 | 0.53 | 1.72 | 1.37 | 1.37 | 0.53 | -0.1 | -0.01 | 0 | 1.38
Oc1cccc(-c2nc(-c3ccccc3)[nH]c2-c2ccncc2)c1 | -1.58 | 0.02 | -1.65 | 3.96 | 9.51 | 2.95 | 5.47 | 5.25 | 3.12 | 5.43 | 4.72 | 2.81 | 3.39 | 3.98 | 4.3 | -0.13 | 4.45 | 4.5 | 5.32 | 9.92
